A number with no mark means an inactive call. Activity calls are given as the source filed them.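 How the source made its calls, unless noted: active means mean inhibition over 43.08%, the solvent-only control mean plus 3 SD; inactive means the rest.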
Key:
[1] = molecular target: Nuclear receptor coactivator 3 (Homo sapiens) (UniProt Q9Y6Q9); assay: SRC3 coactivator transcriptional activity inhibitors, confirmation, cell-based, luminescence, quadruplicate (AID 588792); conditions: HEK293 GAL4-SRC3 luciferase reporter, at 3.6 µM, hits give high values;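 further: 0% = DMSO treated cells and 100% = gossypol at 36 µM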
Chain of Nuclear receptor coactivator 3 (Homo sapiens) (Q9Y6Q9 whole entry, looked up, the tested form may be a part): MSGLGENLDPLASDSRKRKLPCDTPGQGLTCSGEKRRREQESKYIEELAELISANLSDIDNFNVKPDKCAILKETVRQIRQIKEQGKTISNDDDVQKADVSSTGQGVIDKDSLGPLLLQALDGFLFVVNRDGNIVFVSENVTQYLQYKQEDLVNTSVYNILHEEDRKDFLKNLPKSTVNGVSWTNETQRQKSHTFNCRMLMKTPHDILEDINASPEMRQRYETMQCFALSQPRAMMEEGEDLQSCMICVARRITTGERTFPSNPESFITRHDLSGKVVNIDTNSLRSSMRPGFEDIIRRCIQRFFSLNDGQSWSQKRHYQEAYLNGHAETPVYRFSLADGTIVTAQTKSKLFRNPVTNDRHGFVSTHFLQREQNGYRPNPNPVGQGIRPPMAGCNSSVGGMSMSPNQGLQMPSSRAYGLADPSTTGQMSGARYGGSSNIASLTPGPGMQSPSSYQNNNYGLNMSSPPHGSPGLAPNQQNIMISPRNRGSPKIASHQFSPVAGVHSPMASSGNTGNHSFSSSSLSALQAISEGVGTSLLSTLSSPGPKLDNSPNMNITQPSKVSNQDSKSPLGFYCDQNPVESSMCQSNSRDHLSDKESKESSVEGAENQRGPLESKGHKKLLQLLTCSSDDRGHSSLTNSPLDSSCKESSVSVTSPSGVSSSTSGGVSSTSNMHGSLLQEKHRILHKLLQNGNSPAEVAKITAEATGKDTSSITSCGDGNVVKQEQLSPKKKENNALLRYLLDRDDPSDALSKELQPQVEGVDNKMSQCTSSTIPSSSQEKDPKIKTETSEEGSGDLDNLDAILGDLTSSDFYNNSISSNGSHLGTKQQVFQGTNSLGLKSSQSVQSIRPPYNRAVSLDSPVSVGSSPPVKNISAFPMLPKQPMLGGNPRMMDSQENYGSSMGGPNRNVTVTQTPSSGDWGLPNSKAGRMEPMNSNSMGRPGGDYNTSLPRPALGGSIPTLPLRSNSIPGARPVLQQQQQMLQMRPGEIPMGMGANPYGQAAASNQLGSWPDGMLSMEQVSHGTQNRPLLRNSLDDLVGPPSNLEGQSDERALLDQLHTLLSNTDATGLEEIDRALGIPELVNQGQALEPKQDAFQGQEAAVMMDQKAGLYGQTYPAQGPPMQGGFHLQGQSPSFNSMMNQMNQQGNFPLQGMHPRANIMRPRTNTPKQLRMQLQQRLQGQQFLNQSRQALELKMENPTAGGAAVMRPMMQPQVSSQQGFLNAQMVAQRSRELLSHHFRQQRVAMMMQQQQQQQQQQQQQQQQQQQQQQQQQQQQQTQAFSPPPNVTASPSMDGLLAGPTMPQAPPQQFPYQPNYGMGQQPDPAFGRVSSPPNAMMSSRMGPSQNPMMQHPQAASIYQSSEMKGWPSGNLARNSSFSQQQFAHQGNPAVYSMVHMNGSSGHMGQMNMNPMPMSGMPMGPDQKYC

[2] = tested on: transactivating tegument protein VP16 (Human herpesvirus 1), Gal4-VP16 luciferase reporter; assay: VP16 transactivation inhibitors, counter-screen for SRC3 inhibitor project, cell-based, luminescence, high throughput (AID 588794; in the data active means inhibition above about 30%); conditions: mammalian cells, VP16-driven luciferase reporter luminescence; at 3.6 µM; hits give high values

SMILES | inhibition [1] | inhibition [2]
Fc1ccc(-c2noc(C3CCN(Cc4cccnc4)CC3)n2)cc1 | -4.45% | 6.14%
C=C[C@@H]1c2c(F)cccc2N(S(=O)(=O)c2ccc(C)cc2)[C@H](c2ccc(OC(C)=O)cc2)C1(C#N)C#N | 10.4% | 3.61%
O=C(Nc1ncc(Cc2ccc(C(F)(F)F)cc2)s1)c1ccc(-c2cccc([N+](=O)[O-])c2)o1 | 0.3% | 44.4% (active)
CC1CCC(C(C)C)C(OC(=O)Cn2c(-c3ccc(Br)cc3)[n+](C)c3ccccc32)C1 (configuration not stated) | 3.76% | 35.8% (active)
CCN1/C(=C/c2cc[n+](C)cc2)C=Cc2cc(C)ccc21 | 17% | 70.9% (active)
COc1ccc(CCN2C(=O)c3cccc4c(C(=O)N5CCCCC5)ccc(c34)C2=O)cc1OC | -2.54% | 3.93%
Nc1ccccc1-c1ccc([N+](=O)[O-])cc1 | 5.58% | 33.1% (active)
C#CCN(C[C@@H]1[C@@H](OC(=O)NCc2ccccc2F)[C@@H](OC(=O)NCc2ccccc2F)Cn2c(=O)ccc(=O)n21)S(=O)(=O)c1ccc(C)cc1 | -2.92% | 24.2%
CCc1ccc2nc3nc(C)cc(C)c3c(N)c2c1 | 20.2% | 32.7% (active)
CN(C)S(=O)(=O)c1ccc(N2CCN(S(=O)(=O)c3ccc(F)cc3)CC2)c(Cl)c1 | 41.9% | 28.5%
COc1cc(OC)cc(-c2nn[nH]n2)c1 | -10.5% | -1.27%
O=c1c2ccccc2cnn1CCOc1ccccc1 | -15.3% | -21.5%
O=C(NCCc1ccccn1)C(F)(F)C(F)(F)C(F)(F)C(F)(F)C(F)(F)C(F)(F)C(F)(F)C(F)F | 9.78% | -4.16%
O=C(N/N=C/c1cc(Br)c(Br)s1)c1ccncc1 | 31.1% | 18.5%
Cc1cccc(Oc2sc(C(=O)c3ccccc3)c(N)c2C#N)c1 | 34.8% | 5.81%
COc1ccc(C(=O)NCC(=O)OCc2c(Cl)cccc2Cl)cc1OC | -0.66% | 1.22%
O=C(CN1CC(c2ccccc2)CC1=O)N/N=C/c1cc(Br)ccc1O (configuration not stated) | 15.1% | 10.9%
COc1cc(/C=C2\SC(=S)N(CCC(=O)NC3CCCC3)C2=O)cc(OC)c1OC | -4.46% | 9.3%
Nc1nc(CCl)nc(N(c2ccccc2)c2ccccc2)n1 | 18.4% | 15.9%

SMILES | inhibition [1] | inhibition [2]
CCCn1nc(C(=O)NCC2COc3ccccc3O2)c2ccccc2c1=O (configuration not stated) | 9.61% | 3.2%
CCCCN(CCCC)C(=O)CSc1nnc(-c2cc(OC)c(OC)c(OC)c2)o1 | -1.92% | 4.79%
Cc1ccc(F)cc1NC(=O)C1CCN(c2cnccn2)CC1 | -9.49% | -3.26%
CCOC(=O)C1=C(C)N[C@@]2(O)c3ccccc3C(=O)[C@@]12O | 2.93% | -4.31%
Cc1ccc(S(=O)(=O)C(C#N)c2nc3ccccc3nc2N2CCN(C)CC2)cc1 (configuration not stated) | 19.1% | -2.04%
CCCn1c(N)c(C(=O)CSc2ncc(C(F)(F)F)cc2Cl)c(=O)[nH]c1=O | 14.6% | -5.96%
CCCC(C(=O)NC(C)(C)C)N(C(=O)c1snc(C(N)=O)c1N)c1ccc2c(c1)OCCO2 (configuration not stated) | 15.9% | 2.4%
Oc1cccc2ccc(Nc3ccccn3)nc12 | 3.4% | -8.03%
Cc1cc(C(=O)Nc2ccncc2)c(C)o1 | 8.35% | -9.44%
COC(=O)c1c(NC(=O)c2ccccc2)sc(C(N)=O)c1C | 26.7% | 55.4% (active)
Cc1ccc(C(=O)C[n+]2ccc(Cc3ccccc3)cc2)cc1 | -4.6% | 14.8%
CCc1nc2ccccc2c(C(=O)OCC(=O)Nc2cccc(S(=O)(=O)N3CCOCC3)c2)c1C | 1.17% | 8.71%
Cc1[nH]n(-c2ccccc2)c(=O)c1/C=N/Nc1nncc(-c2ccccc2)n1 | 74.3% (active) | 67.5% (active)
Cc1cc(/C=C2\SC(=S)N(C)C2=O)c(C)n1-c1cccc(O)c1 | 51.6% (active) | 38% (active)
S=C(Nc1cccc2ccccc12)NN1CCCCCC1 | 43.8% (active) | 33% (active)
COc1ccc(-n2c(C)cc(C(=O)COc3ccc(C)nc3[N+](=O)[O-])c2C)cc1 | 14.4% | 10.7%
CC(C)c1ccc(NC(=O)C2CCCN(S(=O)(=O)c3cccnc3)C2)cc1 (configuration not stated) | -12.3% | 4.41%
COc1ccc(C(=O)Cn2nc(CNc3ccc(Br)cc3)[n+]3c2CCCCC3)cc1 | -7.02% | 3.2%
Cc1cccc(OC(=O)NCCOC(=O)N(O)c2ccc(Cl)cc2)c1 | 4.94% | -5.77%

SMILES | inhibition [1] | inhibition [2]
Cc1cc(C)n(Cc2ccc(NC(=O)c3ccc(COc4ccccc4Br)cc3)cc2)n1 | -0.48% | 20.2%
COc1ccc2nc(C)cc(Nc3ccc(N4CCN(C)CC4)cc3)c2c1 | 71.8% (active) | 35.3% (active)
O=C(Nc1ccc(Oc2cccnc2)nc1)c1ccc(C(F)(F)F)cc1 | 17.2% | 37.1% (active)
CC(=O)c1ccc(Nc2c3c(nc4ccccc24)CCCC3)cc1 | 32.7% | -3.62%
COc1ccc(OC)c(NC(=O)c2cccc(N3C(=O)C4C5C=CC(C6CC56)C4C3=O)c2)c1 (configuration not stated) | -11.6% | 7.26%
Nc1ncnc(Sc2ccc(Cl)cc2)c1[N+](=O)[O-] | 13.4% | 9.09%
Cc1cc(C)n(CCC(=O)N/N=C/c2ccccc2O)n1 | 18% | 4.14%
CCCCNC(=O)c1onc(CSc2cc(C)cc(C)c2)c1C(=O)NCCCC | 7.83% | 4.86%
COCC(C)n1c(SCC(=O)NC(=O)Cc2ccccc2)nc2ccccc2c1=O (configuration not stated) | 19.1% | -4.14%
COc1ccc(C(=O)Nc2nc(-c3ccccn3)cs2)cc1S(=O)(=O)N1CCOCC1 | 18.3% | -11.1%
COc1ccc(C(C)=O)cc1CSc1nnc(Nc2ccccc2)s1 | 9.88% | 19.3%
CN1C/C(=C/c2cccnc2)C(=O)/C(=C/c2cccnc2)C1 | 23.5% | 54.1% (active)
Cc1noc(C)c1CN1C(=O)NC2(CCCCCCC2)C1=O | 0.62% | -10.4%
COc1ccc(Oc2ccc(/C=C/C(=O)c3ccc(O)cc3)cc2[N+](=O)[O-])cc1 | -5.49% | -5.56%
Cc1cccc(NC(=S)N(CCCN2CCOCC2)Cc2cn(C)c3ccccc23)c1 | -2.78% | -2.77%
CCCCNC1C(CC)C(CCC)C(C#N)(C#N)C1(C#N)C#N (configuration not stated) | 3.79% | 20%
CCOc1cccc(-n2nnnc2-c2ccc(OC)cc2)c1 | 7.46% | 14.6%
Cc1cc(C=C2C(=O)c3ccccc3C2=O)c(C)n1-c1ccccc1 | 67.5% (active) | 43.2% (active)

Source: PubChem BioAssay
